# High-throughput results (PubChem)
# Autofluor counter = flagged as autofluorescent in microsphere protease counterscreen; compound autofluorescence counterscreen, microsphere flow cytometry; hits give high values; fluorescence intensity (test concentration not listed); AID 624483; hit rate 3.1% among 360,000; in the data active means fluorescence intensity above about 16000; inconclusive means no clear call, values can overlap the other calls
# Anthrax LF inh2 = blocks Bacillus anthracis lethal factor protease. inhibition, % at 10 µM. P15917. multiplex microsphere protease cleavage assay, LF. AID 588501. hit rate 0.12% among 360,000; further: plate controls were buffer without enzyme for full effect and enzyme alone for no effect
# 3CLpro inhibitor = SARS-CoV 3CLpro protease inhibition; recombinant SARS-CoV 3CLpro, quenched FRET peptide cleavage; P0C6X7; inhibition, % at 6 µM; hit rate 0.14% among 290,000; in the data active means inhibition above about 12%
# BoNT F protease = inhibitors of Botulinum neurotoxin F light chain protease | hit rate 0.22% among 360,000 | inhibition, % at 10 µM | AID 588497 | Multiplex microsphere protease cleavage assay, flow cytometry; in the data active means inhibition above about 35%, passing the limit was not always enough; inconclusive means no clear call, values can overlap the other calls; further: plate controls were buffer without enzyme for full effect and enzyme alone for no effect
# BoNT A protease = inhibitors of Botulinum neurotoxin A light chain protease; hit rate 0.17% among 360,000; inhibition, % at 10 µM; multiplex microsphere protease substrate cleavage, flow cytometry; further: plate controls were buffer without enzyme for full effect and enzyme alone for no effect
# DUSP3 inh = DUSP3 (human) phosphatase inhibition; inhibition, % at 13.3 µM; P51452; AID 1654; hit rate 0.52% among 290,000; recombinant VHR phosphatase, pNPP absorbance; in the data active means inhibition above about 50%
# Target sequence (P51452 whole entry, looked up): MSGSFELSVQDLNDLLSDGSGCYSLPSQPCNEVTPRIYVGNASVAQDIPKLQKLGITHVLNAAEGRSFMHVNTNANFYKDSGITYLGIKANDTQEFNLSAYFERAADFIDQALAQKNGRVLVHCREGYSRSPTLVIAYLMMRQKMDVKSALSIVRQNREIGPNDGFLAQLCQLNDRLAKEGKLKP
# The depositor's hits bear a star; ? = inconclusive; . = no result shown. The list is not random: actives were taken first. Their share in the collection is about 3.9%. Unless noted, no stated cut-off is given here; in the data, active means inhibition above about 30%; inconclusive means no clear call, values can overlap the other calls; inactive means below that.
SMILES,Autofluor counter,Anthrax LF inh2,3CLpro inhibitor,BoNT F protease,BoNT A protease,DUSP3 inh
CCS(=O)(=O)NCCc1cc2c(OC)ccc(OC)c2[nH]c1=O,4801,0.2,5.7,-34.1,0.2,52.9*
Cc1cc(NS(=O)(=O)c2ccc(NC(=O)Nc3ccc4c(c3)OCO4)cc2)no1,16204*,-0.2,-3.2,-2.2,?,-4.4
Cc1ccc(-c2nn3c(C)nnc3c3ccccc23)cc1S(=O)(=O)NCCN1CCOCC1,22118*,-2.5,2.1,-5.6,-5.8,52.4*
CC(=O)NCCn1c(SCc2ccccc2C)nc2ccccc2c1=O,7911,-15.3,3.3,-3.0,2.9,9.6
CCn1cc(/C=C(/C#N)S(=O)(=O)c2ccccc2)cn1,23211*,-2.1,0.6,-3.3,-1.4,3.5
O=C(c1ccc(OC2CCN(CCc3ccccc3)CC2)cc1)N1CCCCC1CCCO (configuration not stated),6295,-1.7,-2.3,3.7,1.1,50.2*
CCOC(=O)c1c(C)[nH]c(C)c1C(=O)COC(=O)CCc1ccccc1,3754,-6.7,.,-5.1,-0.6,.
Cc1nnc(SCc2ccc(F)cc2)s1,2649,-3.6,0.6,?,0.7,17.8
CCOc1ccccc1NC(=O)N1CCC(c2nc3ccc(C)cc3[nH]2)CC1,11879,-0.5,-2.1,-9.7,-0.9,36.8
OCCSc1c(F)c(SCCO)c(SCCO)c(F)c1SCCO,23508*,0.5,0.4,1.8,-0.1,-4.7
CN1CCN(c2nc3ccccn3c(=O)c2C=C(C#N)C#N)CC1,3054,0.7,-5.7,7.7,1.4,.
CCOC(=O)CCCc1c[nH]c2ccccc12,21767*,-0.7,0.0,4.0,5.1,24.7
Cc1cc(Nc2cc(Cl)cc(Cl)c2)nc(N)n1,5305,-3.0,3.5,-5.5,0.2,17.9
O=C(c1ccc(OC2CCN(CCc3ccccc3)CC2)cc1)N1CCCC(CCCO)C1 (configuration not stated),6185,-1.0,-4.2,-3.0,-3.0,-3.6
COc1cc(/C=C(/C#N)c2nc(-c3cc4ccccc4oc3=O)cs2)cc([N+](=O)[O-])c1O,.,.,2.6,.,.,100.7*
COC(=O)CCSc1nc(N2CCOCC2)c2c(c1C#N)CC(C)(C)OC2,3249,3.5,0.9,-0.8,1.6,17.0
CSc1nc2ccccc2n1CC(=O)Nc1ccccc1,2956,3.4,-6.2,-3.8,-0.2,27.4
CCN(C(=O)Cc1c(C(=O)O)n(CC)c2ccccc12)c1cccc(C(F)(F)F)c1,3522,-13.9,4.5,-7.5,-0.4,32.2
O=C(CNC(=O)c1ccccc1C(=O)O)c1ccccc1,22929*,3.0,0.2,3.0,0.2,39.2
O=C(Nc1ccc(OC(F)F)cc1)Nc1cccc(C(F)(F)F)c1,20493*,-2.4,1.9,-4.3,?,-14.9
Cc1ccc(CNC(=O)Nc2cccc(C)c2)cc1,2262,-2.7,-2.7,-5.6,0.2,20.8
Cn1c(=O)c2c(nc3n2CC(COc2ccccc2)O3)n(C)c1=O (configuration not stated),4089,-20.1,-0.4,?,0.1,9.4
CCOC(=O)CCCCC(=O)c1[nH]c(=O)[nH]c1CSc1nc(-c2ccccc2)c(C#N)c(=O)[nH]1,5259,-6.0,0.0,15.2,3.7,6.4
CNC(=O)/C=C/c1cccc(C(F)(F)F)c1,2221,1.5,1.0,39.8*,4.0,29.9
CN(CC(=O)Nc1cccc(F)c1)C(=O)CCc1nc2cc(S(=O)(=O)N3CCOCC3)ccc2n1C,4226,0.2,.,?,0.9,.
SMILES,Autofluor counter,Anthrax LF inh2,3CLpro inhibitor,BoNT F protease,BoNT A protease,DUSP3 inh
CCC(=O)Nc1ccc(NC(=O)CSc2nnnn2Cc2ccccc2)cc1C,5447,-2.7,0.5,5.4,0.7,16.0
COc1ccc(-c2[nH]ncc2-c2cnn(-c3ccccc3)c2)c(O)c1,22408*,-0.8,1.2,-3.6,0.4,16.6
CCN(CC)S(=O)(=O)c1ccc(N2CC(C(=O)NC3(C)CCS(=O)(=O)C3)CC2=O)cc1 (configuration not stated),7646,-3.2,.,3.3,-0.6,.
Cc1ccccc1-c1noc(CCC(=O)NCC2CCCO2)n1 (configuration not stated),22713*,-2.0,-0.1,6.2,3.4,-5.8
N/C(=N\OC(=O)c1cccc2ccccc12)c1cccc([N+](=O)[O-])c1,16600*,-1.2,4.5,-0.5,-0.6,17.8
O=c1ccccn1Cc1c(Cl)cccc1Cl,23028*,-0.6,-0.6,4.2,?,12.8
N/C(=N\OC(=O)c1ccc(F)cc1)c1ccccc1,22601*,-1.9,-2.1,-7.9,-7.1,21.9
NC(=O)COC(=O)c1cc(=O)[nH]c2ccccc12,4721,-5.1,1.6,-5.4,-1.0,20.1
COc1ccc(-c2[nH]ncc2Oc2ccccc2OC)c(O)c1,24038*,-6.1,2.8,-8.4,-3.6,-4.7
CC1=C(C(=O)N2CCCCCC2)CC(CC(=O)NC2CCCC2)C(=O)N1CCC1=CCCCC1 (configuration not stated),5386,-8.0,.,0.7,-0.2,.
Cc1cccc(-c2noc(CCC(=O)NCC3CCCO3)n2)c1 (configuration not stated),23287*,1.4,-3.1,-1.2,0.3,17.1
CCOC(=O)c1[nH]c(C)c(C(=O)Nc2ccc(C)c(Cl)c2)c1C,21453*,-1.1,-3.9,-2.5,-2.0,0.9
Cc1sc(NC(=O)c2ccco2)c(CN2CCN(c3ccccc3)CC2)c1C,20298*,-4.9,0.5,-3.3,-0.4,4.2
COc1ccc(NC2CCCN(C(=O)CCCn3cncn3)C2)cc1OC (configuration not stated),5617,-0.8,3.1,0.2,1.1,1.1
COCC(=O)N1CCC(n2nccc2NC(=O)CCOc2ccccc2)CC1,4980,0.7,-6.3,4.3,1.0,55.5*
O=C(Cn1c(C(F)(F)F)nc2ccccc21)NCCN1CCCC1,22679*,-4.7,2.9,-3.2,2.7,9.9
Cc1ccc(-c2noc(C3CCCN(C(=O)c4ccc(F)cc4F)C3)n2)cc1 (configuration not stated),11435,-2.7,-0.7,-5.3,-0.5,-4.1
Cc1nn(CC(=O)NC2CCC(C)CC2)c(C)c1[N+](=O)[O-] (configuration not stated),?,1.4,.,3.8,-1.2,.
O=C(CN(C(=O)CCC(=O)Nc1nccs1)c1ccccc1F)NCc1ccccc1,4811,0.5,-5.0,-5.0,1.0,25.5
